Measurements: PubChem BioAssay (NCI)
Compounds without any hit were thinned out: in the full panel of roughly 79,000, 15% have a hit. Activity calls are given as the source filed them. No stated cut-off is given here; in the data, active means growth inhibition above about 70%; inactive means the rest.

How the values were obtained:
[1] = NCI Yeast Anticancer Drug Screen. Data for the rad52 strain (AID 147);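 further: 0% = growth of vehicle-treated control cultures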; details: S. cerevisiae rad52 mutant growth inhibition, active compounds read high
Method in brief: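 Screen used a yeast mutant impaired in DNA repair. After compound exposure, growth was measured. Values reflect inhibition compared with vehicle-treated cells.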

[2] = NCI Yeast Anticancer Drug Screen. Data for the wt1 strain (AID 149);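 further: 0% = growth of vehicle-treated wt1 cultures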; details: S. cerevisiae wt1 strain (SPY 50644) growth inhibition, active compounds read high
Method in brief: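 wt1 strain grown with compound or vehicle; inhibition taken from the growth difference.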

[3] = NCI Yeast Anticancer Drug Screen. Data for the rad50EPP+ strain (AID 151);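 further: 0% = growth of vehicle-treated control cultures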; details: S. cerevisiae rad50 mutant strain, active compounds read high
Method in brief: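 Exposing the rad50EPP+ strain to each compound, growth was compared with vehicle-only cultures to give inhibition.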

[4] = NCI Yeast Anticancer Drug Screen. Data for the mgt1 strain (AID 153); details: S. cerevisiae mgt1 mutant growth inhibition, active compounds read high
Method in brief: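 Genetically defined yeast (mgt1) treated with compound; inhibition of growth expressed against vehicle-treated controls.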

[5] = NCI Yeast Anticancer Drug Screen. Data for the rad50 strain (AID 155);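 further: 0% = growth of vehicle-only cultures of the same strain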; details: S. cerevisiae rad50 strain growth inhibition, active compounds read high
Method in brief: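 DNA repair mutant yeast, compound exposure, growth read-out; inhibition is taken relative to vehicle.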

[6] = NCI Yeast Anticancer Drug Screen. Data for the mec2-1 strain (AID 157); details: S. cerevisiae mec2-1 strain, active compounds read high
Method in brief: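 Readout is yeast growth inhibition, normalised to vehicle-treated controls, in the mec2-1 strain exposed to compound.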

[7] = NCI Yeast Anticancer Drug Screen. Data for the rad14 strain (AID 159);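 further: 0% = growth of vehicle-treated control cultures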; details: S. cerevisiae rad14 strain growth inhibition, active compounds read high
Method in brief: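 DNA repair-defective yeast, compound-exposed; % growth inhibition derived by comparison with vehicle-treated controls.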

[8] = NCI Yeast Anticancer Drug Screen. Data for the sgs1 mgt1 strain (AID 161);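 further: 0% = growth of cultures given vehicle only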; details: S. cerevisiae sgs1 mgt1 strain, active compounds read high
Method in brief: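 Percent growth inhibition was derived by comparing compound-exposed mutant yeast with vehicle-exposed cultures. The strain carries alterations in DNA damage repair.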

[9] = NCI Yeast Anticancer Drug Screen. Data for the CLN2oe strain (AID 163);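 further: 0% = growth of vehicle-only control cultures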; details: S. cerevisiae CLN2oe strain, active compounds read high
Method in brief: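 Values reflect how much compound exposure reduced yeast growth, referenced to vehicle-exposed cells. Assay organism is a strain with a defined genetic change affecting cell-cycle control.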

[10] = NCI Yeast Anticancer Drug Screen. Data for the cln2 rad14 strain (AID 165);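 further: 0% = growth equal to vehicle treated cultures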; details: S. cerevisiae cln2 rad14 strain, active compounds read high
Method in brief: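 Relative to vehicle controls, growth inhibition of compound-treated cln2 rad14 yeast was recorded.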

[11] = NCI Yeast Anticancer Drug Screen. Data for the bub3 strain (AID 167); details: S. cerevisiae bub3 mutant strain, active compounds read high
Method in brief: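 In this screen, a yeast mutant lacking normal mitotic checkpoint function is challenged with compound. Relative growth versus vehicle gives the inhibition value.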

[12] = NCI Yeast Anticancer Drug Screen. Data for the wt2 strain (AID 169);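 further: 0% = growth of vehicle-treated yeast cultures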; details: S. cerevisiae wt2 strain growth inhibition, active compounds read high
Method in brief: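 Values express reduction in yeast growth under compound treatment, referenced to vehicle-treated cells.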

[13] = NCI Yeast Anticancer Drug Screen. Data for the mlh1 strain (AID 171);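 further: 0% = growth of vehicle-treated control cultures of the same strain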; details: S. cerevisiae mlh1 strain growth inhibition, active compounds read high
Method in brief: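 Steps: expose the defined-mutant yeast strain to compound; expose a parallel culture to vehicle; measure growth; express compound effect as inhibition relative to the vehicle culture.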

[14] = NCI Yeast Anticancer Drug Screen. Data for the sgs1 strain (AID 173);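 further: 0% = growth of vehicle-only control cultures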; details: S. cerevisiae sgs1 mutant, active compounds read high
Method in brief: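 Treat defined-mutant yeast with compound; measure growth; calculate inhibition relative to vehicle-treated cells.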

[15] = NCI Yeast Anticancer Drug Screen. Data for the mlh1 rad18 strain (AID 175); details: S. cerevisiae mlh1 rad18 strain growth inhibition, active compounds read high
Method in brief: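 Test agents were incubated with a yeast strain of defined genotype (DNA damage repair defect). Inhibition of growth was derived by comparison with vehicle-exposed cultures.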

[16] = NCI Yeast Anticancer Drug Screen. Data for the rad18 strain (AID 177); details: S. cerevisiae rad18 mutant growth inhibition, active compounds read high
Method in brief: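 A genetically defined yeast mutant impaired in DNA damage repair was treated with test compounds, then its growth was measured against cultures receiving vehicle alone.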

[17] = at 5.0 µM (retest, dose inferred, filed as 0.5)
[18] = at 50.0 µM (retest, dose inferred, filed as 5.0)

Measured: growth inhibition

CCCCCCc1cc(C(=O)OC/C(C)=N/NC(N)=O)c2ccccc2n1
active: [11]; [18] 77%
inactive: [1]; at 1.2 µM -1% | [1]; at 3.7 µM -1% | [1]; at 11.0 µM 1% | [1]; at 33.0 µM -1% | [1]; at 100.0 µM -3% | [2]; at 1.2 µM -2% | [2]; at 3.7 µM 1% | [2]; at 11.0 µM -4% | [2]; at 33.0 µM -5% | [2]; at 100.0 µM -5% | [3]; at 1.2 µM -1% | [3]; at 3.7 µM -3% | [3]; at 11.0 µM -4% | [3]; at 33.0 µM 2% | [3]; at 100.0 µM 3% | [4]; at 1.2 µM -3% | [4]; at 3.7 µM -3% | [4]; at 11.0 µM -2% | [4]; at 33.0 µM -5% | [4]; at 100.0 µM -5% | [5]; at 1.2 µM -3% | [5]; at 3.7 µM -3% | [5]; [17] -3% | [5]; at 11.0 µM 0% | [5]; at 33.0 µM -4% | [5]; [18] 32% | [5]; at 50.0 µM 26.6% | [5]; at 100.0 µM -4% | [6]; at 1.2 µM -4% | [6]; at 3.7 µM -2% | [6]; [17] -6% | [6]; at 11.0 µM -6% | [6]; at 33.0 µM -3% | [6]; [18] 42% | [6]; at 50.0 µM -1.15% | [6]; at 100.0 µM -7% | [7]; at 1.2 µM 0% | [7]; at 3.7 µM 3% | [7]; at 11.0 µM 3% | [7]; at 33.0 µM 0% | [7]; at 100.0 µM -4% | [8]; [17] -4% | [8]; [18] 47% | [8]; at 50.0 µM 31% | [9]; at 1.2 µM -3% | [9]; at 3.7 µM -11% | [9]; at 11.0 µM -5% | [9]; at 33.0 µM -13% | [9]; at 100.0 µM -10% | [10]; [17] -1% | [10]; [18] 21% | [10]; at 50.0 µM -12.3% | [11]; at 1.2 µM 0% | [11]; at 3.7 µM -4% | [11]; [17] -2% | [11]; at 11.0 µM -2% | [11]; at 33.0 µM 3% | [11]; at 50.0 µM 68.5% | [11]; at 100.0 µM 5% | [12]; at 1.2 µM 0% | [12]; at 3.7 µM -1% | [12]; at 11.0 µM 0% | [12]; at 33.0 µM -2% | [12]; at 100.0 µM -4% | [13]; at 1.2 µM -3% | [13]; at 3.7 µM -4% | [13]; at 11.0 µM -4% | [13]; at 33.0 µM -5% | [13]; at 100.0 µM -5% | [14]; at 1.2 µM -4% | [14]; at 3.7 µM -4% | [14]; at 11.0 µM -6% | [14]; at 33.0 µM -5% | [14]; at 100.0 µM -4% | [15]; [17] -4% | [15]; [18] 50% | [15]; at 50.0 µM 61.4% | [16]; at 1.2 µM -1% | [16]; at 3.7 µM -2% | [16]; at 11.0 µM -4% | [16]; at 33.0 µM -7% | [16]; at 100.0 µM -7%
